# Test results as given in PubChem BioAssay (NCI).
# Several values for one entry are separate records, joined by “and”; a condition that tells them apart may be missing. Identical values can stand only once. This is part of a sample that, as a whole, favours compounds with a hit. Of some 83,000 tested, about 20% had one in any assay.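 Compound tested at a single concentration for 48 hours in 96-well plates; a percent growth value below 10 was scored as active.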 Activity calls are given as the source filed them.
# System: HL-60(TB) leukemia
# Assay: NCI-60 one-dose screen, 48 h (100 = growth as untreated, 0 = no growth, -100 = all killed)
# Conditions: 10 µM unless noted
row,Compound,growth
1,CCCCCCc1cc2cc(-c3csc(/C=C/c4ccccc4)n3)c(=O)oc2cc1O,-46.8% (active)
2,COc1cc(C2CC(c3cccc(Nc4ccncc4)c3)=NN2c2ccc(Cl)cc2)cc(OC)c1OC (centres undefined),-45.2% (active)
3,CCC[C@H](N[C@@H](C)C(=O)N1[C@H](C(=O)O)C[C@@H]2CCCC[C@@H]21)C(=O)OCC,116% (inactive)
4,Cc1cccc([N+](=O)[O-])c1Cl,115% (inactive)
5,N#Cc1c(-c2ccccc2)nc(SCC2CO2)nc1N1CCOCC1 (centres undefined),63.7% (inactive)
6,CCOC(=O)c1cc(C(=O)c2cc(OC)c(OC)c(OC)c2)n2ncc3ccccc3c12,28.7% (inactive)
7,O=C(/C=C/c1c(-c2ccccc2)[nH]c2ccccc12)S(=O)(=O)c1ccccc1,-22.1% (active)
8,CCOC(=O)c1c[nH]c2cc(OCC3CC3)c(OCC3CC3)cc2c1=O,104% (inactive)
9,COc1ccc(OC)c(Nc2nc(-c3c(C)nc4sccn34)cs2)c1,67.9% (inactive)
10,COc1cccc2c1C(=O)c1c(O)c3c(c(O)c1C2=O)C[C@@](O)(C(=O)CO)C[C@@H]3OC1CC(OC(C)=O)C(OC(C)=O)C(C)O1 (some centres undefined),-40% (active)
11,CCCCN[C@H]1CC[C@@]2(C)[C@@H](CC[C@@]3(C)[C@H]2[C@H](O)C[C@H]2/C(=C(\CCC=C(C)C)C(=O)OC)[C@@H](OC(C)=O)C[C@@]23C)[C@@H]1C,0.474% (active)
12,Nc1c(C(=O)Nc2ccc(Cl)cc2)cc(-c2nc3ccccc3s2)c(=O)n1NS(=O)(=O)c1ccc(Cl)cc1,100% (inactive)
13,O=C(N/N=C1\c2ccccc2-c2cccc(C(=O)O)c21)c1ccc(O)cc1,103% (inactive)
14,O=C(NC[C@H](O)CN1CCc2ccccc2C1)c1cc(NC2COC2)ncn1,119% (inactive)
15,Cn1c2c(cc(S(=O)(=O)c3ccccc3)c1=O)CCc1c-2cnn1-c1ccccc1Cl,95.3% (inactive)
16,O=C(/C=C/c1cccc(Cl)c1)c1ccccc1,95.3% (inactive) and 82.5% (inactive)
17,OC1CCC(Oc2cccc3cnc(Nc4ccc5nc[nH]c5c4)nc23)CC1 (centres undefined),-26.1% (active) and 9% (active)
18,COc1ccc(/C=C/C(=O)/C=C(/C=C/c2ccc(OC)c(OC)c2)OB(F)F)cc1OC,19.7% (inactive)
19,COc1ccc2c(NCCCCCCCCNc3c4ccccc4nc4cc(OC)ccc34)c3ccccc3nc2c1,-92.3% (active)
20,CN(C)c1ccc2nc3ccc(N)cc3[n+](-c3ccccc3)c2c1,-5.21% (active) and 4.22% (active)

row,Compound,growth
1,O=C(Nc1ccc(Cl)cc1)Nc1ccc(Cl)c(Cl)c1,-23.6% (active)
2,Cc1ccc(Nc2nc(N)c3ccccc3n2)cc1Cl,78.2% (inactive)
3,COc1ccc(C2NC(=O)Nc3ccccc32)c(OC)c1 (centres undefined),93.2% (inactive)
4,CCOC(=O)/C=C/c1cc2cc(-c3csc4ccccc34)ccc2[nH]1,32.1% (inactive)
5,CC(=O)OCC(COC(C)=O)(COC(C)=O)COC(C)=O,104% (inactive)
6,CC(C)Cc1ccc(C(C)C(=O)NCc2ccc(Cn3c(=O)sn(CCCI)c3=O)cc2)cc1 (centres undefined),74.9% (inactive) and -41.5% (active)
7,O=C(Nc1ccc(-c2nc(N3CCOCC3)c3cccn3n2)cc1)Nc1cccnc1,12% (inactive)
8,N#Cc1cccc(F)c1,76.2% (inactive)
9,C[C@@H](O)[C@H]1C(=O)N2C(C(=O)O)=C(SCCN=CN)C[C@H]12,19.1% (inactive)
10,COC1C(=O)CCC2(CO2)C1(O)C1(C)OC1CCC(C)C (centres undefined),68% (inactive)
11,CC(C)CCC(=O)[C@@H](C)[C@H]1[C@@H](OC2OCC(O)C(O)C2NS(C)(=O)=O)C[C@H]2[C@@H]3CC=C4C[C@@H](O)CC[C@]4(C)[C@H]3CC[C@]12C (some centres undefined),7.32% (active)
12,Nc1ccccc1NC(=O)CCCCC(=O)Nc1ccc2c(c1)/C(=C/c1ccc[nH]1)C(=O)N2,89.6% (inactive)
13,O=C1/C(=C/c2ccc3cccc(Cl)c3n2)SC(=S)N1CCc1ccc(O)cc1,32.4% (inactive)
14,O=c1c2c([nH]c3ccccc13)CCCC2,97.6% (inactive) and 5.42% (active)
15,CCNc1cc(-c2cccc(OC(F)(F)F)c2)nc2ccc(N3CCCC3)cc12,-47.1% (active)
16,O=c1c2cc(F)ccc2sc2c(NCCCNCCO)nc3ccc(Cl)cc3c12,45.4% (inactive)
17,Clc1cc(Cl)cc(-c2ccc(-c3ccc(/C=N/NC4=NCCN4)cc3)s2)c1,19.6% (inactive)
18,O=[N+]([O-])c1ccc2c(c1)Cc1cc(F)ccc1-2,114% (inactive)
19,COc1ccc(/C=C/C(=O)c2ccc(Nc3ccnc4cc(Cl)ccc34)cc2)cc1,17.5% (inactive)
